Most compounds without a hit are left out; they make up all but 0.37% or so of the library.
Cdc42 wt: modulators (inhibitors or activators) of GTP binding to human Cdc42 wildtype | P60953 | GST-Cdc42 beads, Bodipy-GTP binding, flow cytometry; actives lie on both sides | percent activity (GTP binding), % at 10 µM | 190,000 compounds, 0.2% hits | AID 761;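 active = percent activity GTP binding at least 20 points away from the 100% baseline, either down as inhibitor or up as activator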;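 note: median bead fluorescence of bound Bodipy-FL-GTP at 100 nM; below 100% means less GTP binding so inhibitor and above means activator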
Target sequence (P60953 whole entry, looked up): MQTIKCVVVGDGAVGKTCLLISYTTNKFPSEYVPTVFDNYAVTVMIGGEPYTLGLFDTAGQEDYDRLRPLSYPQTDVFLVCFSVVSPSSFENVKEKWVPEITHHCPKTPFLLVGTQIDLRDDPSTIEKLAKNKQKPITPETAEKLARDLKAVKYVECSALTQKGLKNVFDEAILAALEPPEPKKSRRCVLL
Rab7 wt modul: alters GTP binding to wildtype dog Rab7; GST-Rab7 beads, fluorescent GTP binding, flow cytometry; actives lie on both sides; untreated = 100%, excess cold GTP = 0%; GTP binding activity (percent of control), % at 10 µM; 190,000 compounds, 0.055% hits; AID 758;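 active = fluorescent GTP binding to Rab7 beads changed by at least 20 points from the 100% baseline, either direction, mostly lower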;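 note: median green fluorescence of bound Bodipy-FL-GTP per Rab7 bead population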
Rab2 wt GTP: changes GTP binding to wildtype dog Rab2A, up or down. GST-Rab2 wt beads, Bodipy-GTP binding, flow cytometry. GTP binding activity, % at 10 µM. 190,000 compounds, 0.19% hits. AID 760;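 active = GTP binding activity at least 20 points away from 100%, either lowered or raised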
Rac1 act GTP bind: alters GTP binding to activated mutant human Rac1; 190,000 compounds, 0.11% hits; P63000; percent activity (GTP binding), % at 10 µM; GST-Rac1 activated beads, fluorescent GTP binding, flow cytometry; actives lie on both sides; 100% means binding = to untreated wells; AID 764;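 active = GTP binding at least 20 percentage points away from the 100% baseline, in either direction, so actives lie on both sides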
HRas wt GTP bind: modulators of GTP binding to human HRas wildtype | AID 759 | 190,000 compounds, 0.14% hits | GST-Ras wt beads, Bodipy-FL-GTP binding, flow cytometry; actives lie on both sides | GTP binding activity, % at 10 µM;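 active = GTP binding activity at least 20% away from the 100% baseline, either lowered as inhibitor or raised as activator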
Target sequence (P01112 whole entry, looked up): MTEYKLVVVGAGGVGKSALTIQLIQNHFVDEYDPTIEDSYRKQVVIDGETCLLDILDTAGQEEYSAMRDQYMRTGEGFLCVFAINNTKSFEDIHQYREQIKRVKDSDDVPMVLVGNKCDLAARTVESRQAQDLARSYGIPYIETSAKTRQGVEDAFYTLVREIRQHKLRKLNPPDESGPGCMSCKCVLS
Rac1 wt modul: human Rac1 wildtype GTP binding, inhibitors and activators | AID 757 | 190,000 compounds, 0.27% hits | GST-Rac1 beads, fluorescent GTP binding, flow cytometry; actives lie on both sides; 0 = cold GTP competed, 100 = untreated | GTP binding activity (% of control), % at 10 µM;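 active = GTP binding activity at least 20 points away from the 100% control level, either lower or higher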
Large screens that a line does not name were inactive; [ ] = remark or other dose.

NS(=O)(=O)c1ccc(Nc2nc(-c3ccc(O)cc3O)cs2)cc1	Cdc42 wt 77.0, Rab2 wt GTP 77.0, HRas wt GTP bind 78.0, Rac1 wt modul 78.0
CCCCCCCC(=O)NNC(=O)Cc1ccccc1	none
CCc1nnc(NS(=O)(=O)c2ccc(Nc3ccc4nonc4c3[N+](=O)[O-])cc2)s1	Rab2 wt GTP 76.0, HRas wt GTP bind 77.0, Rac1 wt modul 77.0
COCc1cc(C)nc(OCC(=O)N/N=C/c2ccc(-c3cc([N+](=O)[O-])ccc3Cl)o2)c1C#N	none
O=C(O)c1cccc(S(=O)(=O)Nc2ccccc2Cl)c1	none
COCCN(C(=S)Nc1cc(C)cc(C)c1)C(C)c1ccco1 (stereo not given)	none
CC(C)n1nc(C(=O)Nc2nnc(SCc3c(Cl)cccc3Cl)s2)c2ccccc2c1=O	none
CCOc1ccc(C(=O)NCC(=O)N2CCC(C)CC2)cc1OCC	none
Cc1ccc(C(=O)Nc2ccnc(-c3cccnc3)n2)cc1	none
COc1cc(/C=N/NC(=O)c2cnn3c(C)cc(-c4ccccc4)nc23)ccc1O	none
Cn1c(=O)c2cc(S(=O)(=O)NCCC(=O)NCc3ccccc3Cl)ccc2n(C)c1=O	Cdc42 wt 68, Rab2 wt GTP 64, HRas wt GTP bind 68
COc1cc2c(C)nc3c(c(C)nn3-c3ccccc3)c2cc1OC	Rac1 wt modul 72.0
CCCCCCCCCCCC(=O)c1c(O)cccc1O	Cdc42 wt 79, Rac1 act GTP bind 79
CC(C)C(=O)Nc1cccc(C(=O)Nc2cc([N+](=O)[O-])ccc2F)c1	none
Cc1ccccc1-n1c(SCc2c(C)noc2C)nnc1-c1cccnc1	Rac1 wt modul 132.0[activator]
O=C(c1ccc2c(=O)n(-c3ccccc3)c(=O)[nH]c2c1)N1CCN(c2ccc(F)cc2)CC1	none
CCN(CC)S(=O)(=O)c1ccc2oc(C(=O)N3CCc4ccccc4C3)c(C)c2c1	Rac1 wt modul 128[activator]
C/C(=C1/SC(=S)N(CCC(=O)O)C1=O)c1ccc(O)cc1	Rac1 act GTP bind 77.0
Cc1cc(C)nc(Nc2nc(=O)c3ccccc3s2)n1	Cdc42 wt 135[activator], Rac1 wt modul 165[activator]
O=C(Nc1cnn(C23CC4CC(CC(C4)C2)C3)c1)c1cnn2cccnc12	Cdc42 wt 129.0[activator], Rab2 wt GTP 121.0[activator], HRas wt GTP bind 123.0[activator], Rac1 wt modul 138.0[activator]
COc1ccc(Cn2c(O)c(/C=N/NC(=O)c3cccnc3)c3ccccc3c2=O)cc1	Cdc42 wt 68.0, Rac1 act GTP bind 72.0, Rac1 wt modul 60.0
O=C(O)c1cn(CCOc2ccccc2Cl)c2ccccc12	Rac1 wt modul 121[activator]
COc1ccc(CC2(CO)CCN(S(=O)(=O)c3c(C)nn(C)c3Cl)CC2)cc1	none
O=C(CCCCCNC(=O)c1ccccc1)N=Nc1c(O)[nH]c2c(Br)cc(Br)cc12	none
COC(=O)c1[nH]c2ccccc2c1NC(=O)CNC1CCCCC1	none
COc1ccc(CCn2c(C)nc3c(c(=O)c4ccccc4n3C)c2=O)cc1	none
NC(=O)N=Nc1c(O)[nH]c2c(Br)cc(Br)cc12	Cdc42 wt 75.0, Rab2 wt GTP 75.0, HRas wt GTP bind 78.0, Rac1 wt modul 69.0
CCOC(=O)Cc1csc(NC(=O)CSc2nc(-c3ccccc3)c(C#N)c(=O)[nH]2)n1	Rac1 act GTP bind 79
CC(=O)Nc1ccc(Nc2ccc3nonc3c2[N+](=O)[O-])cc1	none
Cc1ccccc1-n1c(SCc2c(C)noc2C)nnc1-c1ccncc1	none
O=C(CSCc1c(Cl)cccc1Cl)N1CCOCC1	none
Cc1ccc(NC(=O)Nc2ccnc(-c3cccnc3)n2)cc1	Cdc42 wt 65, Rab2 wt GTP 64, HRas wt GTP bind 67
Cc1sc2nc3ccc(NCc4ccco4)nn3c(=O)c2c1C	Cdc42 wt 28.0, Rab7 wt modul 18.0, Rab2 wt GTP 27.0, Rac1 act GTP bind 30.0, HRas wt GTP bind 34.0, Rac1 wt modul 22.0
Cc1nnc2ccc(-c3cccc(NC(=O)c4ccc(Cl)nc4)c3)nn12	none
CCOc1ccccc1NC(=S)NNS(=O)(=O)c1c(C)cc(C)cc1C	none
C/C(=N/NC(=O)CNS(=O)(=O)c1ccc(C)cc1)c1cccc([N+](=O)[O-])c1	none
CSC1=N/C(=C\c2ccc(C)cc2)C(=O)S1	none
CC(=O)NCCNC(=O)C1CCCCN1S(=O)(=O)c1ccccc1 (stereo not given)	none
CCc1ccc(C(N)=S)cc1	none
COc1ccc(/C=C2\N=C(SC)SC2=O)cc1OC	Rab7 wt modul 64.0, Rab2 wt GTP 77.0
CC(=O)Nc1ccc(NC(=O)c2ccccc2C)cc1	none
COc1ccc(CC(=O)OC(C)CN2CCCCC2)cc1 (stereo not given)	none
COc1ccccc1OCCn1cc(C(=O)O)c2ccccc21	Rac1 act GTP bind 120[activator], Rac1 wt modul 120[activator]
O=C(COC(=O)c1cc(Br)ccc1Cl)NC1CCCC1	none
COc1ccc(CC(=O)Nc2ccc(S(=O)(=O)NC(C)C)cc2)cc1	Cdc42 wt 30, Rab7 wt modul 22, Rab2 wt GTP 29, Rac1 act GTP bind 29, HRas wt GTP bind 33, Rac1 wt modul 27
O=S(=O)(CC(CN1CCOCC1)N1CCOCC1)c1ccccc1 (stereo not given)	Cdc42 wt 60.0, Rab7 wt modul 23.0, Rab2 wt GTP 55.0, Rac1 act GTP bind 53.0, HRas wt GTP bind 58.0, Rac1 wt modul 56.0
C/C(=N\NC(=O)c1ccc(Cl)c(S(=O)(=O)Nc2ccccc2Cl)c1)c1ccncc1	Rac1 wt modul 73.0
COc1ccc(CCn2c(C(C)C)nc3c(c(=O)c4ccccc4n3C)c2=O)cc1	Rab2 wt GTP 77
CS(=O)(=O)NN1C(=O)c2ccccc2NC12CCCC2	none
CN(C)c1cccc2c(/C=N/O)ccc(N(C)C)c12	none
COCCn1c(N)c(C(=O)Nc2sc3c(c2C(=O)OC)CCCC3)c2nc3ccccc3nc21	Cdc42 wt 63.0, Rab2 wt GTP 69.0, HRas wt GTP bind 63.0, Rac1 wt modul 77.0
CCc1ccc(NC(=O)c2c(C(=O)Nc3ccccc3)sc3nc(C)cc(=O)n23)cc1	none
N#Cc1c(=O)c2nc(NCc3ccccc3)ncc2n2ccccc12	Rac1 wt modul 79.0
Cc1cc2ncn(CCC(=O)NC(C)(C)C)c2cc1C	Rac1 wt modul 77.0
Cc1c(NC(=O)c2nn3c(c2Br)NC(c2ccccc2)CC3C(F)(F)F)c(=O)n(-c2ccccc2)n1C (stereo not given)	none
COc1ccc(/C=C2/N=C(SCC(=O)Nc3cc(C)on3)N(c3ccccc3)C2=O)cc1	Rac1 wt modul 77.0
Nc1[nH]n2c(=O)c3c(nc2c1N=Nc1ccccc1)CCCC3	Cdc42 wt 72, Rab2 wt GTP 71, HRas wt GTP bind 73

High-throughput results as filed in PubChem BioAssay.
